# The list is not random: actives were taken first. Their share in the collection is about 3.4%.
# FBW7 act: activators of human E3 ligase FBW7; Q969H0; AlphaScreen FBW7–phospho-cyclin E peptide binding, activator screen; normalized activity (activation), % at 26.1 µM; hit rate 0.13% among 650,000; AID 1259310; in the data active = normalized activity above about 1.9%;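 also: purified mutant Fbw7 with reduced substrate affinity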
# TEAD-YAP block: TEAD-YAP interaction inhibition; inhibition, % at 9.12 µM; hit rate 1.4% among 640,000; AID 1259422; HEK-TIYL cells, TEAD-Gal4/YAP UAS-luciferase luminescence; in the data active = inhibition above about 32%
# GPR151 activ: activates the human receptor GPR151 | hit rate 1% among 650,000 | PathHunter beta-arrestin GPR151 cells, luminescence | activation, % at 11.2 µM | Q8TDV0; in the data active = activation above about 4.9%
# MITF inh: inhibitors of human MITF; O75030; AlphaScreen MITF homodimerization, bead proximity signal; inhibition, % at 2.6 µM; hit rate 0.91% among 650,000; AID 1259374; in the data active = inhibition above about 50%
# Target sequence (O75030 whole entry, looked up): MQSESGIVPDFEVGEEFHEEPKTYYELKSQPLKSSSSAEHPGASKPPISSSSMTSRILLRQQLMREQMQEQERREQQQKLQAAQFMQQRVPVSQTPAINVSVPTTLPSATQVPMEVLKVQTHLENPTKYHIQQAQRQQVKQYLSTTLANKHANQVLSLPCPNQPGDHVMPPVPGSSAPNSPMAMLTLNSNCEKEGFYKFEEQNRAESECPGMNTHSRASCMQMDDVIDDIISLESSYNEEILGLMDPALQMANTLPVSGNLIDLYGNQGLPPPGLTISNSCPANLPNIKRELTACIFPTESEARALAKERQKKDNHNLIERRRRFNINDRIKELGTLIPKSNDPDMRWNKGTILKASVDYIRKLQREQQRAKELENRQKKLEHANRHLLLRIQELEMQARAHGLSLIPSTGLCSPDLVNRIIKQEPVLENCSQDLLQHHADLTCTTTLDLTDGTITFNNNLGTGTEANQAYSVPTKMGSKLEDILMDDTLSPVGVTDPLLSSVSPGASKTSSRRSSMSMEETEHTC
# GPR151 confirm: confirmation of human GPR151 activators; shares compounds with GPR151 activ; GPR151 PathHunter beta-arrestin cells, luminescence, 90 min; % of EA-reagent control over plate median; activation, % at 11.2 µM; 6,700 tested, under 10 active; AID 1508609;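 active = mean percent activation across replicates above the confirmation screen cutoff of 4.91%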
# GPR119 counter: GPR119 activation, counter-screen for GPR151 activators | activation, % at 11.2 µM | shares compounds with GPR151 activ | GPR119 PathHunter beta-arrestin cells, luminescence, 90 min; 0 = compound-well median, 100 = enzyme-acceptor control | AID 1508611 | hit rate 0.3% among 6,700;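 active = mean percent activation in the counterscreen above 29.09%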;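 also: counterscreen on off-target GPR119 to flag nonselective hits from the GPR151 activator screen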
# Numbers stand for hits; 0 = inactive; - = not tested or not shown.
SMILES,FBW7 act,TEAD-YAP block,GPR151 activ,MITF inh,GPR151 confirm,GPR119 counter
Cc1cc2c(cc1S(=O)(=O)Nc1ccccc1Br)OCCN2C,0,0,9.7,0,0,0
CCN1CCN(c2ncnc3sc(C(=O)Nc4ccc(F)cc4)c(C)c23)CC1,0,0,5.2,0,0,0
Cc1cc(NC(=O)c2ccc(C)s2)n(-c2nc3ccccc3[nH]2)n1,0,0,5.3,0,0,0
O=C(NCC1CCCN(Cc2nccs2)C1)c1ccc(-c2ccccc2)cc1 (centres undefined),0,0,0,0,-,-
COc1ccc(C2(O)CC(C(F)(F)F)=NN2C(=O)OC(C)(C)C)cc1 (centres undefined),0,0,0,0,-,-
CSc1ccccc1C(=O)Nc1nc2cc(C)c(C)cc2s1,0,0,0,0,-,-
NC(=O)COC(=O)c1cccc(S(=O)(=O)N2CCCc3ccccc32)c1,0,0,6.1,0,0,0
C/C(=N\NC(=O)c1cnccn1)c1cccs1,0,0,0,0,-,-
Nc1cc(Sc2ccc(F)cc2)cc([N+](=O)[O-])c1,0,0,5.1,0,0,0
COC(=O)c1cccc(NS(=O)(=O)c2ccc(OC)c(Br)c2)c1C,0,0,0,0,-,-
COc1ccccc1-n1nc(C(=O)N2CCC3(CC2)OCCO3)c2ccccc2c1=O,0,0,0,0,-,-
Cn1ccnc1-c1nc2ccccc2n(CC(=O)O)c1=O,0,0,0,0,-,-
COC(c1ccccc1)c1nnc(CCC(=O)NCCCn2ncc3ccccc32)o1 (centres undefined),0,0,0,0,-,-
CCCCNC(=O)C1C2C=CC3(CN(Cc4ccccc4Cl)C(=O)C13)O2 (centres undefined),0,0,5.7,0,0,0
CCCCC1CCC(C(=O)OCC(=O)c2ccc(-c3ccc(Br)cc3)cc2)CC1 (centres undefined),0,0,6.6,0,0,0
CCN(CC)C(=O)C1CCCN(Cc2cccc(C)c2)C1 (centres undefined),0,0,0,0,-,-
COCCNCCCOc1c(Cl)cc(C)cc1Br,0,0,0,0,-,-
CC(=O)C(C(=O)c1ccccc1)C1c2ccccc2S(=O)(=O)c2ccccc21 (centres undefined),0,0,0,0,-,-
CSCCC(NC(=O)C1CCC(C)CC1)C(=O)NCc1ccccn1 (centres undefined),0,0,5.0,0,0,0
O=C(COc1ccc(Cl)cc1)Nc1ccc(-c2cn3cccnc3n2)cc1,22.5,0,8.6,0,0,0
CC(C)Oc1ccc(/C=C2/SC(N3CCOCC3)=NC2=O)cc1,0,0,7.0,0,0,0
CC(=O)N(C1=C(N2CCOCC2)C(=O)c2ccccc2C1=O)c1cccc(Cl)c1,0,0,0,0,-,-
CNS(=O)(=O)c1cccc(C(=O)OCc2cc(C(C)=O)ccc2OC)c1,0,0,5.0,0,0,0
Cc1nc2ccccn2c1C(=O)NCc1ccc2c(c1)OCO2,0,0,0,0,-,-
Cc1ccn2c(-c3csc(Nc4ccc(S(N)(=O)=O)cc4)n3)c(C)nc2c1,0,0,0,0,-,-
SMILES,FBW7 act,TEAD-YAP block,GPR151 activ,MITF inh,GPR151 confirm,GPR119 counter
COc1ccc(-c2nc(NCCc3ccc(O)cc3)nc(OC)n2)cn1,0,0,5.9,0,0,0
CC(c1ccccc1)n1nnc2ccccc21 (centres undefined),0,0,0,0,-,-
FC(F)(F)c1cccc(CNc2ncnc3nc(Nc4ccccc4)[nH]c23)c1,0,0,0,0,-,-
COc1ccc(/C=C2/SC(=Nc3ccc(O)cc3)NC2=O)cc1,0,0,5.0,0,0,0
COc1cc(C2C(C(=O)OC3CCCCC3)=C(C)NC3=C2C(=O)CC(C)(C)C3)cc(OC)c1OC (centres undefined),0,0,12.4,0,0,0
O=C(CN1CCN(c2nc(-c3ccccc3)cs2)CC1)Nc1ccccc1[N+](=O)[O-],0,0,0,0,-,-
COc1ccc(C(=O)Nc2cccc(-c3nc4ncccc4o3)c2C)cc1OC,0,0,5.5,0,0,0
Cn1cc(-c2cccc3cnc(Nc4ccc(-n5cnc(N6CCOCC6)n5)cc4)nc23)cn1,0,0,0,0,-,-
CCN(CC)C(=O)C1CCCN(c2ccc([N+](=O)[O-])cc2S(=O)(=O)N2CCCC2)C1 (centres undefined),0,0,7.0,0,0,0
COc1ccc(C(=O)Oc2coc(CSc3nc(C)cs3)cc2=O)cc1,0,0,0,0,-,-
O=C(Nc1cccc2ccccc12)N1CCN(c2ccc(F)cc2)CC1,0,0,10.8,0,0,0
COCCNC(=O)c1ccccc1NC(=O)C(C)N(c1ccc(C)cc1)S(C)(=O)=O (centres undefined),0,0,0,0,-,-
Cc1cccc(CN2CCC(N3CCC[C@H]3CO)CCC2=O)c1 (some centres undefined),0,0,10.9,0,0,0
O=C(CCl)NC(=O)c1ccc(Cl)cc1,0,0,0,0,-,-
CCC(C(=O)Nc1ccc(F)cc1)n1c2ccccc2c2nc(=O)cc(C)n21 (centres undefined),0,0,5.3,0,0,0
O=C(COC(=O)c1ccc(F)c(S(=O)(=O)N2CCOCC2)c1)c1ccccc1,0,0,6.1,0,0,0
CCC(Sc1nc2ccccc2c(=O)n1CCc1ccc(OC)c(OC)c1)C(=O)N1CCOCC1 (centres undefined),0,0,0,0,-,-
CC(=O)CCc1ccc(OCCCCN2CCN(C)CC2)cc1,0,0,0,0,-,-
CN(Cc1nccs1)C(=O)c1cccc(OC2CCN(C(=O)C3CC3)CC2)c1,0,0,0,0,-,-
O=C1CCCN1CCn1cnc2c(Nc3ccc(N4CCOCC4)cc3)nc(N3CCc4ccccc4C3)nc21,0,0,13,0,0,0
COc1ccc(S(=O)(=O)Nc2ccccc2SC)cc1Cl,0,0,5.2,0,0,0
O=S(=O)(CCOc1ccccc1)N1CCN(c2ncccn2)CC1,0,0,6.2,0,0,0
O=c1[nH]c(CSc2nnc(Nc3ccccc3F)s2)nc2ccccc12,0,0,7.2,0,0,0
COc1cccc2c1OCCCN(Cc1nc(Cc3ccccc3Cl)no1)C2,0,0,5.7,0,0,0
COC(=O)c1c(NC(=S)N2CCN(S(C)(=O)=O)CC2)sc2c1CCCCCC2,0,0,6.7,0,0,0
SMILES,FBW7 act,TEAD-YAP block,GPR151 activ,MITF inh,GPR151 confirm,GPR119 counter
CCC(=O)N1C(=O)CC(C)N(C(=O)CC)c2ccccc21 (centres undefined),0,0,5.9,0,0,0
COC(=O)C1=C(NC(=O)c2ccccc2Br)CCS1,0,0,5.0,0,0,0
Cn1c2c(c(=O)n(C)c1=O)C(c1ccc(Cl)cc1)C1=C(CC(C)(C)CC1=O)N2 (centres undefined),0,0,5.5,0,0,0
CCOCCOC(=O)c1[nH]c2c(c1C)C(=O)CC(c1ccc(OC)c(OC)c1)C2 (centres undefined),0,0,0,0,-,-
C/C(O)=C\c1nc2ccccc2[nH]c1=O,0,0,6.9,0,0,0
CCOC(=O)COc1ccc2c(=O)c(-c3ccc(OC)cc3)c(C)oc2c1,0,0,0,0,-,-

# Source: PubChem (The Scripps Research Institute Molecular Screening Center)
